Out of some 53,000 sequences screened, about 3,700 (7%) were called active. Only a selection was taken, and actives are over-represented in it overall. Values without a mark were called inactive.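 Rule for the calls: active = gene knockdowns whose robust z-score for IL-1 alpha signal is at least 2 or at most -2, so actives lie on both sides; inactive = the rest.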

This test can be described thus: Components of the Cytosolic LPS Sensing Pathway: Gene Identification via Genome-wide siRNA Screen. The conditions noted are these: RAW264.7 macrophages, IL-1a HTRF, actives lie on both sides, screened at 100 nM (by protocol), cells primed 5 h with Pam3CSK4 first. The text has this:
Non-canonical inflammasome activation by cytosolic LPS is a critical component of the host response to Gram-negative bacterial infection, however we lack a comprehensive understanding of the cellular processes that control this pathway. Here we describe a genome-wide siRNA screen to identify genes regulating the mouse macrophage IL-1 alpha response to cytosolic LPS.
RAW264.7 cells were maintained in complete DMEM media, comprising DMEM with 4.5 g/L glucose, 10% FBS (Gemini Bio-Products, West Sacramento, CA), 2 mM Glutamine (Lonza) and 20 mM HEPES (Lonza), hereafter complete DMEM.
The RNAi screen was conducted in 384-well format using the Ambion Silencer Mouse Genome siRNA Library (#4391425), which consists of three unique, nonoverlapping, nonpooled siRNAs for each of 17,000 gene targets. siRNA reagents ([…]) were stamped into 384-well white flat-bottom microplates (Corning, 3570) using a Velocity11 VPrep liquid handling system (Agilent) integrated into a BioCel robotic platform (Agilent) in columns 1-22, leaving columns 23-24 empty for negative (Ambion, Negative control #1) and positive (mouse Casp4) controls, respectively. The median value of each plate's negative control column was used to normalize sample wells, and the positive control was used to assess transfection efficiency and assay performance.
Lipofectamine RNAiMAX Transfection Reagent ([…]; Invitrogen) was added in […] serum-free, antibiotic-free media to plate wells using a Thermo Scientific Matrix WellMate and Microplate Stacker. Plates were incubated for 45 min at room temperature to allow for the sufficient formation of siRNA-lipid complexes. Cells were seeded at a density of 1x10^4 cells per well in 20 microL media containing 20% (vol/vol) FBS without antibiotics. The final concentration of siRNA in each well was 100 nM. Cells were cultured for 48h at 37 degrees C in 5% CO2 before addition of […] of TLR ligand Pam3CSK4 for 5 hours. The medium was then removed, replaced with […] growth media and cell were transfected with […] of LipidA and TransIT-TKO (Mirus) for 24 hour. At the end of the LipidA treatment, […] of supernatant was transferred to a 384 Greiner Bio-one non-binding low volume plate and […] of IL-1a HTRF reagent (Cisbio, 62MIL1APEH) was added and incubated at room temperature overnight. The plates were read on an EnVision plate reader (PerkinElmer). Cell viability was measured by adding 20ul Cell Titer Glo to the original plate and running a luminescence read on the EnVision. The quantified IL-1a signal for each siRNA gene-targeted well was divided by the median of the negative control wells and multiplied by 100 to achieve a negative control normalized value for each well/siRNA. This normalized value was then used to generate a robust z-score by first taking the log of each value and then by subtracting the median and dividing by the […].
Background: TR-FRET usually uses a lanthanide donor and a delayed reading to cut background.
With GCAGGAUUGAAACAUGUAUTT against Tcl1b3, the z-score is -0.298.
With GGGUCAAGGUAGUAGUACCTT against Tob1 the figure was 0.275; with GGUGGAUGGAUCACUGAGUTT against B230325K18Rik, -0.347; with GGUCUGUGGGAAACAUAAATT against Gria3, -0.233.
On to CCAGAGUUUUAUAACGGAATT against Olfr1229, for which the z-score was 0.601.
To GGAAUCUGCUGAGGUUUAUTT against Cidea belongs 4.08 (active).
With GGAAGAAAACAGCGAUUUGTT against Ppp1r15a the figure was -0.447.
To CCAAGCCAAGCAAUCUUGATT against Chat belongs -0.247.
Turning to GGAGCUUUUUAUGUUUUAGTT against Fam177a, the z-score was 1.93.
With GCGCGACAAAUCGUAGGCUTT against Mamstr the figure was -2.13 (active); with GGGCAUUGGGAUCCUCAAUTT against Olfr139, -0.734.
With GGGACUGGCAGAUCUUAUCTT against Gtpbp3 the figure was 0.817.
Turning to GGUUUGAUUAUACCUAUCATT against Tenm2, the z-score is -0.337.
To GCCUGACAAUAGUCAUUUCTT against Olfr985 belongs -2.03 (active); to CAAUAACACUGGUGCCGACTT against Adam34l, 1.73.
To GGCAUUGACGAGGAUGACCTT against Supt3 belongs 2.74 (active); to CGACUUCAUAAGGUAUGCATT against Tnfrsf22, -0.793; to GGAGUUUAAGAAGACGCACTT against Slc26a3, 1.62.
Turning to CCAGAAGUUAGAACAGUUCTT against Rp9, the z-score was 1.49.
With GGAAAUCACUGGUUUUCAATT against Asah2 the figure was 2.88 (active); with GUCAUCACAAGUCAAGAAGTT against Prol1, -1.25.
To GGAUUACACACCUACGAUCTT against Taf10 belongs -1.63; to “GGAAGAUACGUGCAAAAUGTT against Rbms2”, -0.562.
Take GGGAGAAAUGCCUUUAGUCTT against Erfe: the z-score was 3.79 (active).
With GGAACUCUCAAGAGAGAAUTT against Dnajc14 the figure was 0.233; with GGUGAACAGAAGGACAGAUTT against Gm4736, 0.479.
With GCCAUUGGAGUAUAUCUUGTT against Olfr873, the z-score is -0.273.
To GGAGGUAUUUACCAAAGAUTT against Acer2 belongs 0.453; to GGUUAUUUUGGCUAUAAGATT against Traf3, -4 (active).
To GGCAGGUGUUAAGGCUUCATT against Tas2r117 belongs 0.873.
With GAUCUUAUAUGUUGGUGGUTT against Vmn1r29 the figure was -0.31.
On to GCCUGAUAUCAACAUAGGATT against Pth2r, for which the z-score is 0.802.
With GGCCUUCACCAAAAGCAUCTT against Ncf2 the figure was -0.661; with GGACCAAAAGGAAAAUCCATT against Kcnj6, -1.05.
To GGACACUUCCAAGUAUUGGTT against Tns1 belongs -2.11 (active); to GGUCUACCAUGACACACGUTT against Prrg2, 0.519.
To GCUGGUAACAGAAUUUCUUTT against Aox2 belongs 0.515; to GGAAUUCUUGAAGAUUCCCTT against Ptpn7, 0.884; to GGGCUGAUAAUGUUAGCUCTT against Olfr161, 0.48.
For the sequence GCUAACGAAGGUAGUGUACTT against Gtpbp8, the z-score was 3.34 (active).
With GGAAGUUUUGUUCCUGCAUTT against Nars2 the figure was -0.0244; with GCAUGAUUACCCAUUUCAATT against Tax1bp1, 0.334.
To GGAAAUGGAUCCAGAAUAUTT against Smarca1 belongs -1.12; to GGUUAUAGAUGUAAAGUCUTT against Isg20l2, -0.847; to CCUUUUGUUUUACCUACUCTT against Tbx22, 2.32 (active).
With GGUGAUGCAAGAAGAAAUUTT against Aldh3a2 the figure was 0.169; with GGACCUAAAGAAUUCAUCGTT against Unc79, 0.109; with GUUCCACUACUUCUGCUCCTT against Olfr583, 0.41.
Turning to GGAUAACCUAUCGAAUCUCTT against Dsg4, the z-score is 1.26.
To GGAGUCUUGGAAAAAAGGCTT against Rep15 belongs -1.65; to GGAAAUGUUUAUCACGGUUTT against Scube2, 2.05 (active).
To GGCUGAGCUGAUCUUCUUATT against Wnt8a belongs -0.037.
To GGCAGACAUAAGGCUUUCUTT against Olfr1056 belongs -0.754; to GGAUUAUGGGAAUUAACUATT against Mpdz, 1.06.
With GGGCAUUUGGCCUUUCUCATT against Cpsf4, the z-score was -0.905.
To GGUAAAGUGAACUGUACCUTT against Vstm5 belongs 0.843; to CCCAAUCGGUUAAUUGUUGTT against Vcp, -2.37 (active); to UGGAUACUCUAUCUCAAGCTT against Serpinb9g, -0.479.
On to CGUGCUACAGAUGCGUCAUTT against Exoc8, for which the z-score is 0.783.
To CCUAGAGUCUCAGGACUGUTT against Actrt3 belongs 0.682.
To GGGAUGACUUGGAGUCUCUTT against Csnk1d belongs -0.0473.
To GGAGCUCUCGAAGGAUUGUTT against Eda2r belongs -0.768.
In the case of GGACUUUGUCACCAUGACGTT against Pef1, the z-score is 0.105.
GGACAUAAGAGAAUGGUCATT against Lpp: the z-score is 2.07 (active).
With GGUGAAUGCAAGAUCACCUTT against Myl1 the figure was 0.343; with GGAUGGAGAAGUUUACUACTT against Yap1, 0.714; with GAGAGAGGGAAUUUGCUCCTT against Pcdhb8, 2.6 (active).
To CGAUGUUACUAUAGGAUCUTT against A730036I17Rik belongs 0.33.

For the origin of these results see PubChem BioAssay AID1508600 (Functional Genomics Laboratory (NCATS/FGL), 2020).
